Reference: paper PMC7862700, “An all-to-all approach to the identification of sequence-specific readers for epigenetic DNA modifications on cytosine”

Experiments:
Experiment in all cases: DAPPL (digital affinity profiling via proximity ligation, sequencing); 10 mM Tris-HCl pH 7.5, 50 mM NaCl, 1 mM DTT, 4% glycerol, room temperature, 30 min; GST-TFs on glutathione beads, 16-mer random dsDNA library, 0.1% formaldehyde crosslink after washing; high values mean tight binding
FEV = target: T1, FEV (Homo sapiens, UniProt Q99581 1-238); settings: protein: recombinant; tags: N-terminal GST; dsDNA, one strand shown
T1 sequence: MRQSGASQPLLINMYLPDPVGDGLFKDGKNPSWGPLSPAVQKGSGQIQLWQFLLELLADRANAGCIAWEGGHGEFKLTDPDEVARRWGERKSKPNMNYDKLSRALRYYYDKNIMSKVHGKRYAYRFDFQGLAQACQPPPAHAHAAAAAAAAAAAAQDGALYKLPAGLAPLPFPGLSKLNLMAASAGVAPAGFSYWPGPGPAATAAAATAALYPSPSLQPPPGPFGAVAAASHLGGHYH
How it was run: (§1)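 Pools of DNA-barcoded human transcription factors, expressed in yeast as GST fusions on glutathione beads and combined with a tag-only sample, were incubated with 200 nmole of a 16-mer random double-stranded DNA library. Incubation took 30 min at room temperature in Tris/NaCl/DTT/glycerol buffer and was followed by washing, 0.1% formaldehyde crosslinking, proximity ligation (BsaI/T4 ligase, 1 h, 37 °C), PCR amplification and sequencing on an Illumina NextSeq500. Binding signal is the ratio of a hexamer's read frequency for a factor to its frequency for the tag-only sample.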

ETV5 = ETV5 (Homo sapiens, UniProt P41161 1-510); settings: protein: recombinant; tags: N-terminal GST; dsDNA, one strand shown
How it was run: as §1

HSF1 = HSF1 (Homo sapiens, UniProt Q00613 1-529); settings: protein: recombinant; tags: N-terminal GST; chain copies: 3; dsDNA, one strand shown
How it was run: as §1

SPIC = target: T2, SPIC (Homo sapiens, UniProt Q8N5J4 1-248); settings: protein: recombinant; tags: N-terminal GST; dsDNA, one strand shown
T2 sequence: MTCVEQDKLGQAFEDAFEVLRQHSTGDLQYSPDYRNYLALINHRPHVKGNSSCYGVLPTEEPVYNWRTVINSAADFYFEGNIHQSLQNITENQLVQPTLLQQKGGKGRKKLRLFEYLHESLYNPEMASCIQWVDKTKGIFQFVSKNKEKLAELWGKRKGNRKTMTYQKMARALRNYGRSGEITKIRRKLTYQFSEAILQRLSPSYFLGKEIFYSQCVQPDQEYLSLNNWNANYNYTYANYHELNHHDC
How it was run: as §1

ELF4 = ELF4 (Homo sapiens, UniProt Q99607 1-663); settings: protein: recombinant; tags: N-terminal GST; dsDNA, one strand shown
How it was run: as §1

ELK4 = target: T3, ELK4 (Homo sapiens, UniProt P28324-2 1-405); settings: protein: recombinant; tags: N-terminal GST; dsDNA, one strand shown
T3 sequence: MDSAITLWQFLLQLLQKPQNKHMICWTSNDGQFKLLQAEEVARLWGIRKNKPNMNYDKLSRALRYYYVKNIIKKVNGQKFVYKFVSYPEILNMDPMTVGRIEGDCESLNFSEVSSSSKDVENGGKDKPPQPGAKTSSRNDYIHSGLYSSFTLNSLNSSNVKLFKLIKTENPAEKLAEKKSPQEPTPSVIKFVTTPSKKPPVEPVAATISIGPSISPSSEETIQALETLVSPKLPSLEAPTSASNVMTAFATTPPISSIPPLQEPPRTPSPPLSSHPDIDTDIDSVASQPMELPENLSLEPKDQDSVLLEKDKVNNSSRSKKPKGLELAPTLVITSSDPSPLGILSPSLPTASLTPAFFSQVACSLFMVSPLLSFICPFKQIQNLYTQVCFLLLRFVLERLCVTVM
How it was run: as §1

ETV2 = target: T4, ETV2 (Homo sapiens, UniProt O00321 1-342); settings: protein: recombinant; tags: N-terminal GST; dsDNA, one strand shown
T4 sequence: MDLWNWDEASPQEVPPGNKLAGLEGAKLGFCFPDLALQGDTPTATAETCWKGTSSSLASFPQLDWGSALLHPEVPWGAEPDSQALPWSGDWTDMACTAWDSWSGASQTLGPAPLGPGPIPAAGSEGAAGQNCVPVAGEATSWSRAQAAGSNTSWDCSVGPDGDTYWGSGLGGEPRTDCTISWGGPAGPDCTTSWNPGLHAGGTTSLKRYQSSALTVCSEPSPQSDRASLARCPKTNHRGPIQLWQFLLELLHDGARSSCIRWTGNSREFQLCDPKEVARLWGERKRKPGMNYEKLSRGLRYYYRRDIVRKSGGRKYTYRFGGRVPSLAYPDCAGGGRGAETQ
How it was run: as §1

ELF3 = target: T5, ELF3 (Homo sapiens, UniProt P78545 1-371); settings: protein: recombinant; tags: N-terminal GST; dsDNA, one strand shown
T5 sequence: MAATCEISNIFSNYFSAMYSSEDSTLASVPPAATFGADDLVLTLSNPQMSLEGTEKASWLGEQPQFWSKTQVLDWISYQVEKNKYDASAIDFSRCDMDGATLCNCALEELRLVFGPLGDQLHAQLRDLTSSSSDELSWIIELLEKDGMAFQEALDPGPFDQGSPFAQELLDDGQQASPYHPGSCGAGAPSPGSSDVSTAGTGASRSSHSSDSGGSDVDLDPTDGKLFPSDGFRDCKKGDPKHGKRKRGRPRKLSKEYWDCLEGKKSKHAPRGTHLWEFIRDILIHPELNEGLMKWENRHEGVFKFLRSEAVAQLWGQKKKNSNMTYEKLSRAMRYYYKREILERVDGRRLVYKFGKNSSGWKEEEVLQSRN
How it was run: as §1

CRX = CRX (Homo sapiens, UniProt O43186 1-299); settings: protein: recombinant; tags: N-terminal GST; dsDNA, one strand shown
How it was run: as §1

ETV1 = ETV1 (Homo sapiens, UniProt P50549 1-477); settings: protein: recombinant; tags: N-terminal GST; dsDNA, one strand shown
How it was run: as §1

ERF = target: T6, ERF (Homo sapiens, UniProt P50548 1-548); settings: protein: recombinant; tags: N-terminal GST; dsDNA, one strand shown
T6 sequence: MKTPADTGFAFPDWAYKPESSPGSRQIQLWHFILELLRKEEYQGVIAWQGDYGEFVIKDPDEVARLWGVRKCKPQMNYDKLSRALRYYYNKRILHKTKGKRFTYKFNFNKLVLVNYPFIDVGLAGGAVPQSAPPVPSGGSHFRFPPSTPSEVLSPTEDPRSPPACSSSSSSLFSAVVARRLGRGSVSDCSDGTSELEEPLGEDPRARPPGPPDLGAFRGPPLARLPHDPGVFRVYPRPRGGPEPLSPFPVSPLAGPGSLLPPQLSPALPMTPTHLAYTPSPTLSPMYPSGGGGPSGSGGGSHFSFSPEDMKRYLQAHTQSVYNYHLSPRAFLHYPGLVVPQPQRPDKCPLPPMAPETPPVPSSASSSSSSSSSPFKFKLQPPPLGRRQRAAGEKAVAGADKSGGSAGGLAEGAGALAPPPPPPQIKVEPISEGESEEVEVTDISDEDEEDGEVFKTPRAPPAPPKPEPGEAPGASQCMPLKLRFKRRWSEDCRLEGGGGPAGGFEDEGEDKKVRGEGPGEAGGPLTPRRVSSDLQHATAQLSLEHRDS
How it was run: as §1

ETV3L = target: T7, ETV3L (Homo sapiens, UniProt Q6ZN32 1-361); settings: protein: recombinant; tags: N-terminal GST; dsDNA, one strand shown
T7 sequence: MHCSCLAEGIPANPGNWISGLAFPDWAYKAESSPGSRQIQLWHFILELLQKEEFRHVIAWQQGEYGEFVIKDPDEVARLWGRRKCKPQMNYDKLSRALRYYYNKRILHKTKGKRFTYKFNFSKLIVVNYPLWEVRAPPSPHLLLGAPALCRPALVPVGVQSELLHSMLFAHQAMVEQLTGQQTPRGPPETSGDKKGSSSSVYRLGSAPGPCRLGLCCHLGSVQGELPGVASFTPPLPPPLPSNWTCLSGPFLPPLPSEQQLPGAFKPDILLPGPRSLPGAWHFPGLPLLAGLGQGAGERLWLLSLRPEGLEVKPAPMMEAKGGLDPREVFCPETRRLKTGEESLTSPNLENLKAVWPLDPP
How it was run: as §1

ETS2 = target: T8, ETS2 (Homo sapiens, UniProt P15036 1-469); settings: protein: recombinant; tags: N-terminal GST; dsDNA, one strand shown
T8 sequence: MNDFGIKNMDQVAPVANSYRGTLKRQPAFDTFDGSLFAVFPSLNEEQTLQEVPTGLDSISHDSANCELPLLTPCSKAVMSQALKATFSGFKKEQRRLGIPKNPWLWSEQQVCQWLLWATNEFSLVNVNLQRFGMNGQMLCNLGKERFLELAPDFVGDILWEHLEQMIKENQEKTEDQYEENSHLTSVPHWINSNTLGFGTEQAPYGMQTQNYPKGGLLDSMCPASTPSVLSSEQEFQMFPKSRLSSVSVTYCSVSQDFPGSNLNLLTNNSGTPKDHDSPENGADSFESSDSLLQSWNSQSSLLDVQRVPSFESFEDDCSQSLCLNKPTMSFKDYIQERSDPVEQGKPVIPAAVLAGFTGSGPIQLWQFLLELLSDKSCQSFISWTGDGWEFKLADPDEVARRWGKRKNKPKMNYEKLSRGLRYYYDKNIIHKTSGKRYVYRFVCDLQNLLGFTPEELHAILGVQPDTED
How it was run: as §1

SPDEF = target: T9, SPDEF (Homo sapiens, UniProt O95238 1-335); settings: protein: recombinant; tags: N-terminal GST; dsDNA, one strand shown
T9 sequence: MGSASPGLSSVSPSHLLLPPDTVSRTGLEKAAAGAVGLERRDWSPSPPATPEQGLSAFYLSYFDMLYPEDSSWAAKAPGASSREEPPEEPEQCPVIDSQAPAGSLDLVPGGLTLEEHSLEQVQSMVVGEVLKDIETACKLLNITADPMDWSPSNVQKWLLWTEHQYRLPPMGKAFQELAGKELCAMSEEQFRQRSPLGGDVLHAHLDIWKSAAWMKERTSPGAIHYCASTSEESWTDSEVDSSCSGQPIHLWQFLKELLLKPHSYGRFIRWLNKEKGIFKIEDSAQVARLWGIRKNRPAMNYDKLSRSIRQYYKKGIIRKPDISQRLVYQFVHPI
How it was run: as §1

ETV7 = target: T10, ETV7 (Homo sapiens, UniProt Q9Y603 1-341); settings: protein: recombinant; tags: N-terminal GST; dsDNA, one strand shown
T10 sequence: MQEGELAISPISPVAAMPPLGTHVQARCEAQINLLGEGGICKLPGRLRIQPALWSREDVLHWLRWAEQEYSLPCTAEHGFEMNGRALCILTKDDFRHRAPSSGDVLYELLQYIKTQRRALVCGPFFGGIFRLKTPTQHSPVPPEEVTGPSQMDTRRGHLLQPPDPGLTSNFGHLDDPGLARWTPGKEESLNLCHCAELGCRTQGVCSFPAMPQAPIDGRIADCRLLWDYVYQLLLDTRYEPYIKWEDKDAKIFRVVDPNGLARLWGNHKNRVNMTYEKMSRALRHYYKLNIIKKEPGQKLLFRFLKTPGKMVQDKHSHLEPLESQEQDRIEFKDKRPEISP
How it was run: as §1

ELF5 = target: T11, ELF5 (Homo sapiens, UniProt Q9UKW6-2 1-255); settings: protein: recombinant; tags: N-terminal GST; dsDNA, one strand shown
T11 sequence: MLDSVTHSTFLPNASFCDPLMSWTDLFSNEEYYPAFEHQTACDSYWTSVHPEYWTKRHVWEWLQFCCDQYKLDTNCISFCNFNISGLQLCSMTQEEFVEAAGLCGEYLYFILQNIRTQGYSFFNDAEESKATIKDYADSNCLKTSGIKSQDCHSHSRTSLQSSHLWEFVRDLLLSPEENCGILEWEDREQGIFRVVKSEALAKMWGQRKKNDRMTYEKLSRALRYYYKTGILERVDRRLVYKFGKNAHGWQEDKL
How it was run: as §1

ETV3 = target: T12, ETV3 (Homo sapiens, UniProt P41162-2 1-143); settings: protein: recombinant; tags: N-terminal GST; dsDNA, one strand shown
T12 sequence: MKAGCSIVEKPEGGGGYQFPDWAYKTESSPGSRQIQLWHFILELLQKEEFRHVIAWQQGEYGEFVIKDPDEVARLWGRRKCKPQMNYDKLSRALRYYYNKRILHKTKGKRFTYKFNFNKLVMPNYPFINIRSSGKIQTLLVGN
How it was run: as §1

ETV6 = ETV6 (Homo sapiens, UniProt P41212 1-452); settings: protein: recombinant; tags: N-terminal GST; dsDNA, one strand shown
How it was run: as §1

HSF1, sequence (Q00613 whole entry): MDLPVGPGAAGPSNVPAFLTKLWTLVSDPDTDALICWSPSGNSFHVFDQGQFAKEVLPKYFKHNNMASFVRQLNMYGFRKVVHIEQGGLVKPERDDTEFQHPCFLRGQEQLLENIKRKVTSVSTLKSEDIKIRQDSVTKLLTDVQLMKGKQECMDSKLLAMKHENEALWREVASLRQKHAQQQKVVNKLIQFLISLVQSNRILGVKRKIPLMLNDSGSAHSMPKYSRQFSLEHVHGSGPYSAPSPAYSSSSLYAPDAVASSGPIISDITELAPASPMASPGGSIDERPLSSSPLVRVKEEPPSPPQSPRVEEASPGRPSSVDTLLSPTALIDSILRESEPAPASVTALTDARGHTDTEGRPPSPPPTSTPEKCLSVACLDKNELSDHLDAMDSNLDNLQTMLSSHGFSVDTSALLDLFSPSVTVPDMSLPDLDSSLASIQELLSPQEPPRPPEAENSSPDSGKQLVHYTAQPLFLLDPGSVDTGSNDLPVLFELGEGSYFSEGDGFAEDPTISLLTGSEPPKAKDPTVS
ETV5, sequence (P41161 whole entry): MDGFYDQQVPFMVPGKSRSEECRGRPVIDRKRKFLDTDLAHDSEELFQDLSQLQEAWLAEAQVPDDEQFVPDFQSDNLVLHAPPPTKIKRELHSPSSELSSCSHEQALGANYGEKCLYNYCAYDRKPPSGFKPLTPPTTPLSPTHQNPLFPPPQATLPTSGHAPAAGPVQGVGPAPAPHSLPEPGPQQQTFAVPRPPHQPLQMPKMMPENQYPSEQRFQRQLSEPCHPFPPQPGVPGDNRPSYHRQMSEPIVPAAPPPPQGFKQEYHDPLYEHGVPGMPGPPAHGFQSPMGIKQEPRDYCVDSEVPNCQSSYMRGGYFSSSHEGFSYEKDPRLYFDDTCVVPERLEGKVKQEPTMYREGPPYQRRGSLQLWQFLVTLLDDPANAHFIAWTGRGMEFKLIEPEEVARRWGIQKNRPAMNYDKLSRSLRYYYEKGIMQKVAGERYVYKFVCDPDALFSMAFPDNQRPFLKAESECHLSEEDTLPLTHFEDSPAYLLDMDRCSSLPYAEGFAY
CRX, sequence (O43186 whole entry): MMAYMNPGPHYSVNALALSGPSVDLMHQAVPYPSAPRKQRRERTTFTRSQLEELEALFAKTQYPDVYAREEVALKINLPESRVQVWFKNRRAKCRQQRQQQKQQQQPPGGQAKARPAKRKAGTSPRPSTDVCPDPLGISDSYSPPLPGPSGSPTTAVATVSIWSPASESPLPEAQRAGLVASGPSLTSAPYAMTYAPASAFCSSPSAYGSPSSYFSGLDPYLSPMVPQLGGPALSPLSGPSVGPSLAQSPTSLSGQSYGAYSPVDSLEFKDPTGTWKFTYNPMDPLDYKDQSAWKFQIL
ETV1, sequence (P50549 whole entry): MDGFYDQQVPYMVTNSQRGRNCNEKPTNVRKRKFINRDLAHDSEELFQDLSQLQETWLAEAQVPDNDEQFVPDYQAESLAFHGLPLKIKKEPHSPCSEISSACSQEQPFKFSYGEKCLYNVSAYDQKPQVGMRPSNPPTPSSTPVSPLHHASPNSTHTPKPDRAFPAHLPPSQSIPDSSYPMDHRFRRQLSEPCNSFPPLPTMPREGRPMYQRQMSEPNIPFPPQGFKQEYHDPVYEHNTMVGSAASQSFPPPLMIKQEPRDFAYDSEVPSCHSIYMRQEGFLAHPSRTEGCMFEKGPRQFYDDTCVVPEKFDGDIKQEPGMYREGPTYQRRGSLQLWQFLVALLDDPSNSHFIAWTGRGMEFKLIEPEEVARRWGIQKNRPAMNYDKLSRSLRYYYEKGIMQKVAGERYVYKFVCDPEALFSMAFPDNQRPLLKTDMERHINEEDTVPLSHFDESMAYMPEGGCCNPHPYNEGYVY
ETV6, sequence (P41212 whole entry): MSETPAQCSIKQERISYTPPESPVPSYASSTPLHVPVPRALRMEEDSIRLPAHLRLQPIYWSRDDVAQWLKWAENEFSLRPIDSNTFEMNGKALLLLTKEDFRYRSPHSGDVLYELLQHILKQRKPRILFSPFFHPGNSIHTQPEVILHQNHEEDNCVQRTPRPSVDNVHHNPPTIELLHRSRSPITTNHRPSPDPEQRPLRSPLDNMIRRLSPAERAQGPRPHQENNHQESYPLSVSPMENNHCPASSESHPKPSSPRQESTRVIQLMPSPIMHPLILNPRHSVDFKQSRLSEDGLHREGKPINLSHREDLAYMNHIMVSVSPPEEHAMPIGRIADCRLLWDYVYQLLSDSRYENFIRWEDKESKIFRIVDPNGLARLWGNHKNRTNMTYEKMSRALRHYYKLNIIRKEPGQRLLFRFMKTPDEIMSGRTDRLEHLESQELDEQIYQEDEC
ELF4, sequence (Q99607 whole entry): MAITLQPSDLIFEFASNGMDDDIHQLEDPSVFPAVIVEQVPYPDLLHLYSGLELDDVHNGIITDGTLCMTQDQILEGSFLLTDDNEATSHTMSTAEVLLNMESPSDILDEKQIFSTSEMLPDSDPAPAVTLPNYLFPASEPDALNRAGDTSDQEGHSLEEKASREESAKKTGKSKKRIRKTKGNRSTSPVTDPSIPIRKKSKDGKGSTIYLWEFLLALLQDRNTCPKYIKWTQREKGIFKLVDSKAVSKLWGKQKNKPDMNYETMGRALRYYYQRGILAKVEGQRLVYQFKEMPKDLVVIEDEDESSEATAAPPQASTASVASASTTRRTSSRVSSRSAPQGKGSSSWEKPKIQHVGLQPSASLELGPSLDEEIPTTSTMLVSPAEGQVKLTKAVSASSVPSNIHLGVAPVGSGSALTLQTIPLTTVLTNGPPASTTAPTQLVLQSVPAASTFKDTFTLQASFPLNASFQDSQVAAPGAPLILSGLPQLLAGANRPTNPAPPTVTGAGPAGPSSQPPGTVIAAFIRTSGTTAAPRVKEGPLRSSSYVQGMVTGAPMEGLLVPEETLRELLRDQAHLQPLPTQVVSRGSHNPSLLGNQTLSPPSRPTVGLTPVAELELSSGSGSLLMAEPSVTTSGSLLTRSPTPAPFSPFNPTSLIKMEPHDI

Sequence: AAAAGC
- binding signal (FEV): 1.21 fold enrichment (6-mer frequency, TF over GST control)
- binding signal (ETV5): 1.29 fold enrichment (6-mer frequency, TF over GST control)
- binding signal (HSF1): 1.3 fold enrichment (6-mer frequency, TF over GST control)
- binding signal (SPIC): 1.2 fold enrichment (6-mer frequency, TF over GST control)
- binding signal (ELF4): 1.17 fold enrichment (6-mer frequency, TF over GST control)
- binding signal (ELK4): 1.3 fold enrichment (6-mer frequency, TF over GST control)
- binding signal (ETV2): 1.28 fold enrichment (6-mer frequency, TF over GST control)
- binding signal (ELF3): 1.22 fold enrichment (6-mer frequency, TF over GST control)
- binding signal (CRX): 1.43 fold enrichment (6-mer frequency, TF over GST control)
- binding signal (ETV1): 1.19 fold enrichment (6-mer frequency, TF over GST control)
- binding signal (ERF): 1.15 fold enrichment (6-mer frequency, TF over GST control)
- binding signal (ETV3L): 1.23 fold enrichment (6-mer frequency, TF over GST control)
- binding signal (ETS2): 1.15 fold enrichment (6-mer frequency, TF over GST control)
- binding signal (SPDEF): 1.07 fold enrichment (6-mer frequency, TF over GST control)
- binding signal (ETV7): 1.35 fold enrichment (6-mer frequency, TF over GST control)
- binding signal (ELF5): 1.26 fold enrichment (6-mer frequency, TF over GST control)
- binding signal (ETV3): 1.22 fold enrichment (6-mer frequency, TF over GST control)
- binding signal (ETV6): 1.26 fold enrichment (6-mer frequency, TF over GST control)
